KCNH2 3.1 inh – KCNH2 3.1 (human) potassium channel inhibition. U2OS KCNH2 3.1, thallium flux FluxOr; active compounds read low. activity change, % (tested at about 1.8 µM). 0.95% of 340,000 active. AID 720553;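 active means maximum activity change below -70%; inconclusive means maximum activity change from -70% to -50%; inactive means maximum activity change above -50%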;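 further: thallium influx rate constant from kinetic fluorescence after stimulation buffer; on the % scale 0 is the no-effect control and ±100 the full control effect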
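Steps: virus added to U2OS suspension (4 h, RT, dark); medium with 10% FBS added, cells plated, 37 C overnight; FluxOr/Red40 loading buffer 45 min RT; stimulation buffer, 2 min kinetic read; rate constant normalized.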
KCNH2 WT inh – KCNH2 (human, wildtype) channel inhibition | activity change, % at 1.84 µM | 0.37% of 340,000 active | AID 720551 | U2OS, BacMam KCNH2, thallium flux FluxOr; active compounds read low | Q12809;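 active means maximum activity change below -70%; inconclusive means maximum activity change between -70% and -50%; inactive means maximum activity change above -50%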; further: on the % scale 0 is the no-effect control and ±100 the full control effect
Target sequence (Q12809 whole entry, looked up): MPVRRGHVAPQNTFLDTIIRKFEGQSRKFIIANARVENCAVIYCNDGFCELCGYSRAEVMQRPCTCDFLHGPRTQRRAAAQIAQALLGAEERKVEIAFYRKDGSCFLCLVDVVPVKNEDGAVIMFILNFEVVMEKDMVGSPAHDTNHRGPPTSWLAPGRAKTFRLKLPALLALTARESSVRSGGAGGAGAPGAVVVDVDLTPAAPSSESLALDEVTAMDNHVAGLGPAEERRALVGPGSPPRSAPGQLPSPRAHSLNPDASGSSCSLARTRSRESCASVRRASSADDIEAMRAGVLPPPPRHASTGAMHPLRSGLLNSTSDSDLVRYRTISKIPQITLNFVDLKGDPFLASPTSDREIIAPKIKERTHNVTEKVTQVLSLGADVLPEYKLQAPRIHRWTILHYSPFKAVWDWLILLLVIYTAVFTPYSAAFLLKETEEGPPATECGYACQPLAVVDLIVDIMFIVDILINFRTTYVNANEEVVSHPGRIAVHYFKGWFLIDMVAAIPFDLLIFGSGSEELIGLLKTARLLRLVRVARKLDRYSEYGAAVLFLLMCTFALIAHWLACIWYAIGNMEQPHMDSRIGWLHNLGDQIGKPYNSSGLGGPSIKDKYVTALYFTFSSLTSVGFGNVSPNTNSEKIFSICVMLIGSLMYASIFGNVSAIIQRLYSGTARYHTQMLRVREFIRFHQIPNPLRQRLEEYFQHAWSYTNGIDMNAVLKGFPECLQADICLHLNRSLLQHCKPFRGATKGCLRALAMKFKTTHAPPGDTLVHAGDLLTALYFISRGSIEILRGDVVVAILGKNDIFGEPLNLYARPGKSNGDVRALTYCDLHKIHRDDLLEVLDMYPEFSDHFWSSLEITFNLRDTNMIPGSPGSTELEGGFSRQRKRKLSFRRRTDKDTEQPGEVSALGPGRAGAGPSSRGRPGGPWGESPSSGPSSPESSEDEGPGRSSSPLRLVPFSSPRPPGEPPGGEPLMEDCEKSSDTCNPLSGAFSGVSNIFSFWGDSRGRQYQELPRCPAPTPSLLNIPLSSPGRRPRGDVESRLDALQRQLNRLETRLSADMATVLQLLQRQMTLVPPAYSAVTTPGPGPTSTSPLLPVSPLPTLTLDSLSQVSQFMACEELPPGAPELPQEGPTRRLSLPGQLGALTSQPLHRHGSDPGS
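U2OS cells were transduced with wild-type KCNH2 virus (2.03 x 10^8 / mL) for 4 h at room temperature, then cultured overnight at 37 C. Thallium flux was read with FluxOr dye. Rate constants were normalized to DMSO controls.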
Menin MLL FP TR – inhibitors of human menin-MLL interaction, mutant MLL peptide | O00255 | Menin + Texas Red MLL mutant peptide, fluorescence polarization | Potency, µM (highest dose often 61.6 µM), for the others: at the highest dose FP activity change, negative = inhibition, hits mostly inhibitors | 0.23% of 270,000 active | AID 1768; active means well fitted inhibition curve with a large enough effect in the polarisation, with a control signal flat, not every such curve was filed as active; inconclusive means small, poorly fitted or top-dose-only effect, or effect the other way, or a change in a side signal; inactive means no such curve, though single readings can be large or run the other way; the % refers to the polarisation; further: potency means the concentration at half of the fitted maximal effect; % of control where 0% means no effect
MLL CXXC-DNA inh – MLL CXXC-DNA interaction inhibition. Q03164. MLL-CXXC / FITC-HOXA9 DNA fluorescence polarization. Potency, µM (titrated, usually from 115 µM), for the others: at the top dose activity change, negative = inhibition, most hits filed as inhibitors. 0.037% of 290,000 active; active means well fitted inhibition curve with a large enough effect in the polarisation, with a control signal flat, not every such curve was filed as active; inconclusive means small, poorly fitted or top-dose-only effect, or effect the other way, or a change in a side signal; inactive means no such curve, though single readings can be large or run the other way; the % refers to the polarisation; further: potency means the concentration at half of the fitted maximal effect
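Fluorescence polarization: 7 uM MLL-CXXC (stock) preincubated 5 min with compounds, then 50 nM fluorescein-HOX-A9 DNA (stock) added; 30 min ambient. Buffer 50 mM Tris-HCl pH 7.5, 50 mM NaCl, 1 mM DTT, 0.05% BSA.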
Menin MLL FP FL – menin-MLL binding inhibition, fluorescein peptide | Fluorescence polarization, fluorescein-MLL peptide displacement from menin | 290,000 tested, under 10 active | FP activity change, % at 61.4 µM; active means well fitted curve in the direction sought with a large enough effect in the polarisation, not every such curve was filed as active; inconclusive means small, poorly fitted or top-dose-only effect, or effect the other way, or a change in a side signal; inactive means no such curve, though single readings can be large or run the other way; the % refers to the polarisation; further: % of control where 0% means no effect
An asterisk follows results filed as active; ? = inconclusive; / = no result shown; [ ] = remark or other dose. Rows were chosen to be rich in hits. Some 1.1% of all compounds tested hit in one or more screens of this group.

SMILES | KCNH2 3.1 inh | KCNH2 WT inh | Menin MLL FP TR | MLL CXXC-DNA inh | Menin MLL FP FL
CN(C(=O)c1cccc(NC(=O)Cc2ccc(NC(=O)C3CCN(C(=O)c4ccccc4)CC3)cc2)c1)C1CCCC1 | 6 | -2 | / | / | /
Nc1nc(CN2CCN(c3ccccn3)CC2)nc(Nc2ccc(F)cc2)n1 | -89* | -3 | -6% | -2% | 1
CCC(=O)N1CCN(c2ccc(NC(=S)NC(=O)c3ccc(OC)c([N+](=O)[O-])c3)cc2)CC1 | -91* | -4 | 0% | -3% | 2
CCCCNc1c(-c2ccc(SC(C)CC)cc2)nc2ccccn12 (stereo not drawn) | ? | -16 | / | / | /
CN(CC(=O)Nc1ccc(F)cc1)C(=O)c1cc(-c2cccs2)nn1-c1ccccc1 | -21 | 0 | / | / | /
CCn1c(/C=C/N(C(C)=O)c2ccccc2)[n+](CCCS(=O)(=O)[O-])c2cc(Cl)c(Cl)cc21 | 1 | -11 | -7% | -28% | -5
COc1ccccc1C(=O)Nc1ccc2c(c1)nc1n2CCN(C2CCCCC2)C1 | 2 | -5 | 0% | 6% | 16
C=CCn1c(SCC(=O)Nc2ccc3c(c2)CCC3)nnc1-c1cccs1 | -76* | -94* | 0% | -5% | -1
COc1ccccc1CNS(=O)(=O)CCNCc1ccco1 | -46 | -6 | / | / | /
Cn1c(SC(C(=O)Nc2ccc(F)cc2)c2ccccc2)nc2ccccc21 (stereo not drawn) | -82* | -9 | 0% | 5% | 2
O=C(CSc1nnc(-c2ccc(O)cc2)o1)NNC(=O)c1ccncc1 | 12 | 14 | / | 23% | /
O=C(CN(c1ccccc1Cl)S(=O)(=O)c1ccccc1)N/N=C/c1ccccc1C(=O)O | -2 | 7 | 1% | -11% | 0
Cc1ccc(C(=O)NNC(=O)c2n[nH]c(=O)c3ccccc23)cc1C | -79* | 6 | / | / | /
CCOc1cccc2cc(C(=O)NCc3ccc(C)cc3)c(=N)oc12 | -208* | -6 | ? | 2% | ?
COc1ccc(CN2CCN(Cc3cccn3-c3ncccn3)CC2CCO)c(C)c1C (stereo not drawn) | -74* | -36 | ? | -1% | -4
CCN1CCN(c2ccc(S(=O)(=O)N3CCCCC3)cc2NC(=O)/C=C/c2ccc([N+](=O)[O-])cc2)CC1 | -76* | -43 | / | / | /
O=C(N/N=C/c1ccc(O)cc1)/C(=C/c1ccccc1)CCO | -88* | -3 | 0% | 4% | 0
Cc1ccc(NS(=O)(=O)c2ccc(NC(=O)CSc3ccc(Cl)cc3)cc2)c(C)c1 | 0 | -9 | ? | 15% | 7
COc1ccc(CNS(=O)(=O)CCNC(=O)c2ccc(OC)cc2)cc1 | 3 | -7 | / | / | /
OCC[C@H]1C[C@@H](O)[C@H](O)[C@]2(OCc3ccccc32)O1 | -89* | -3 | / | / | /
COC(=O)[C@@]1(Cc2ccccc2)[C@H]2c3cc(C(=O)N4CCCC4)n(CCN4CNCC4=O)c3C[C@H]2CN1C(=O)c1ccccc1 | / | / | 1% | / | 1
OCC[C@@H]1C[C@@H](O)[C@H](O)[C@@]2(OCc3ccccc32)O1 | 23 | -1 | 17% | -1% | 1
Cc1ccc(C)c(C(=O)CCC(=O)Nc2ccc(F)cc2)c1 | -1 | -6 | 17% | 1% | -2
CCCCCCCC/C=C\CCCCCCCCCCCC(=O)O | / | / | -9% | / | -6
OC(COc1ccccc1)CN1CCCCC1 (stereo not drawn) | / | 14 | / | / | /
SMILES | KCNH2 3.1 inh | KCNH2 WT inh | Menin MLL FP TR | MLL CXXC-DNA inh | Menin MLL FP FL
Cc1ccc(NC(=S)NCc2ccc3c(c2)cc(C)n3C)c(C)c1 | -103* | / | 0% | 5% | -2
Cc1ccc(C(=O)N2CCN(c3ccc(NC(=O)COc4ccccc4C)cc3)CC2)cc1 | -95* | -134* | -12% | -1% | 3
CCOc1ccc(C(=O)NCc2ccco2)cc1Cl | 10 | 2 | -11% | 11% | 1
Cc1ccc(C)c(C(=O)CCC(=O)Nc2ccc(N3CCN(C)CC3)cc2C)c1 | -122* | -48 | / | / | /
O=C(c1ccc(Cl)cc1)N1CCN(c2ccnc3cc(Cl)ccc23)CC1 | -87* | -10 | ? | 0% | -17
O=C(COC(=O)CNS(=O)(=O)c1cc(C(F)(F)F)ccc1Cl)NC1CC1 | 6 | -6 | / | / | /
O=C(CC1CCCC1)N1CCCC(Nc2cccc(F)c2)C1 (stereo not drawn) | -6 | -6 | / | 0% | /
COc1ccc(C(=O)N2CCC3(CC2)NCCc2[nH]cnc23)cc1 | -84* | / | / | -6% | /
O=C(Nc1ccccc1N1CCN(C(=O)c2ccccc2)CC1)c1cc(Br)ccc1Cl | -92* | ? | -15% | 22% | -7
COc1ccc2nc(NC(=O)C3CCCN(S(=O)(=O)c4cccs4)C3)sc2c1 (stereo not drawn) | -23 | -1 | 22µM* | 27% | -3
COc1ccc(CN2CCC(CO)(Cc3cccc(C(F)(F)F)c3)CC2)cc1Cn1cccn1 | -84* | -26 | ? | 20% | 1
COc1cc(NC(=O)CCN2CCN(C/C=C/c3ccccc3)CC2)cc(OC)c1 | -38 | 28 | ? | -6% | 7
COCCNC(=O)c1ccc(CN2CCC(Cc3ccccc3)CC2)cc1 | -4 | -2 | -1% | -1% | 2
CS(=O)(=O)N1CCC(C(=O)Nc2ccc(Br)cc2F)CC1 | -92* | 3 | 0% | 12% | 2
O=[N+]([O-])c1ccc(N2CCN(C(=S)NC3CCCCC3)CC2)cc1 | -72* | -23 | 21% | -1% | 3
CCOC(=O)c1ccc2[nH]c3c(c2c1)CCCC3C(=O)OCC (stereo not drawn) | 15 | 9 | 22% | 0% | -3
O=C(NCCCN1CCc2ccccc2C1)Nc1ccc(Br)cc1 | -80* | 4 | 7% | -5% | 4
COc1cc(OC)c(NC(=O)c2ccc3c(SCC(=O)O)c4c(nc3c2)CCCC4)cc1Cl | -104* | 4 | ? | -1% | 10
O=C(Cn1c(=O)c2c(ncn2Cc2ccccc2)n(Cc2ccccc2)c1=O)NC1CC1 | -90* | -3 | 15% | 17% | 2
c1ccc(Nc2c3c(nc4ccccc24)CCC3)cc1 | -7 | 9 | -15% | ? | -4
COC(=O)C(Cc1cccc(C)n1)(c1ccccc1)c1ccccc1 | -12 | 4 | ? | 9% | -13
CCCCNc1c(-c2ccc(OC)c(SC3CCCCC3)c2)nc2ccc(C)cn12 | -41 | 4 | / | / | /

Screening data (PubChem BioAssay)
